This note sets out measurements from PubChem BioAssay (NCATS).

Inconclusive results are not listed. Entries that show only a call come without a potency. Where a structure was tested more than once in an assay, its records may differ in their call. Activity calls are given as the source filed them. The call rests on the fitted dose curve; in most records, active means well fitted inhibition curve with a large enough effect; inconclusive means small, poorly fitted or top-dose-only effect; inactive means flat fitted curve, though single readings scatter.
Potency means the concentration at half of the fitted maximal effect.

The experiment can be described thus: P-glycoprotein substrates identified in KB-8-5-11 adenocarcinoma cell line, qHTS therapeutic library screen (AID 1346987). Further: nearly all actives have a fitted effect of over 65% in size. The following applies: KB-8-5-11 (P-gp overexpressing) viability, CellTiter-Glo, 72 h; series mostly up to 44.5 µM. The gist of the method:
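KB-8-5-11: colchicine-selected sub-line of KB-3-1 over-expressing P-gp; assay medium lacked colchicine. 72 h drug exposure at 37 degree C, CellTiter-Glo.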
Consider `CC(C)(C)c1ccc(CN2CCN(C(c3ccccc3)c3ccc(Cl)cc3)CC2)cc1` (centres undefined), for which the Potency was 23.1 µM (active) and inactive.

`CCN(CC)C(=O)c1cccnc1`: the Potency result was “inactive”.

Regarding `Nc1ncnc2c1ncn2CCOCP(=O)(O)O`, the Potency entry was “inactive”. Turning to `CCC(C(=O)NC(N)=O)c1ccccc1` (centres undefined), the Potency result was “inactive”. On the same count and under the same terms, under `O=C1CC[C@@H](C(=O)N[C@H]2C[C@@H]2c2ccccc2)N1` stands “inactive”.

For `C=CC[N+]1([C@H]2C[C@H]3[C@@H]4CC[C@H]5C[C@H](O)[C@@H](N6CCOCC6)C[C@]5(C)[C@H]4CC[C@]3(C)[C@H]2OC(C)=O)CCCC1`, the Potency entry is “inactive”. As to `CC(C)(C)C(=O)OCC(=O)[C@H]1CC[C@H]2[C@@H]3CCC4=CC(=O)CC[C@]4(C)[C@H]3CC[C@]12C`, the Potency result was “inactive”. `O=C(/C=C/c1cccc(F)c1)NC1CC1`: the Potency result was “inactive”. With `Nc1nc(/C(=C/CC(=O)O)C(=O)N[C@@H]2C(=O)N3C(C(=O)O)=CCS[C@H]23)cs1`, the Potency result was “inactive”. On to `OCC(O)CO`, for which the Potency entry is “inactive”. Turning to `CNCC(O)c1ccc(OC(=O)C(C)(C)C)c(OC(=O)C(C)(C)C)c1` (centres undefined), the Potency result was “inactive”.

For `CC(C)(CO)[C@@H](O)C(=O)NCCCC(=O)O`, the Potency entry is “inactive”.

Regarding `C[C@]12CC[C@@H]3c4ccc(OC(=O)c5ccccc5)cc4CC[C@H]3[C@@H]1CC[C@@H]2O`, the Potency is 4.61 µM (active). Turning to `CN1CCc2c(c3ccccc3n2Cc2ccccc2)C1`, the Potency result was “inactive”. In the case of `NCC[C@H](O)C(=O)N[C@@H]1C[C@H](N)[C@@H](O[C@H]2O[C@H](CN)CC[C@H]2N)[C@H](O)[C@H]1O[C@H]1O[C@H](CO)[C@@H](O)[C@H](N)[C@H]1O`, the Potency result was “inactive”. In the case of `NCCCC[C@H](N)C(=O)O`, the Potency result was “inactive”. Consider `CCCCCCCCCCCCCCCCCCCCCC(=O)Nc1ccn([C@@H]2O[C@H](CO)[C@@H](O)[C@@H]2O)c(=O)n1`, for which the Potency result was “inactive”.

`O=C(O)CCC/C=C\C[C@@H]1[C@@H](/C=C/[C@@H](O)COc2cccc(Cl)c2)[C@H](O)C[C@@H]1O`: the Potency entry is “inactive”. Consider `NC[C@H]1O[C@H](O[C@H]2[C@H](O)[C@@H](O[C@H]3O[C@H](CO)[C@@H](O)[C@H](N)[C@H]3O)[C@H](N)C[C@@H]2N)[C@H](O)[C@@H](O)[C@@H]1O`, for which the Potency result was “inactive”. On the same count and under the same terms, under `CC12CCC(C1)C(C)(C)C2=O` (centres undefined) stands “inactive”; under `O=C[C@H](O)[C@@H](O)[C@@H](O)[C@H](O)CO`, “inactive”. In the case of `C[C@]12CCC(=O)C[C@@H]1CC[C@@H]1[C@@H]2CC[C@]2(C)C=CC[C@@H]12`, the Potency result is “inactive”. On the same count and under the same terms, under `NC(=O)Oc1ccc(Cc2ccccc2)cc1` stands “inactive”; under `CN[C@@H]1[C@@H](O)[C@@H](O[C@@H]2[C@@H](O)[C@H](OC3OC(CN)=CCC3N)[C@@H](N)C[C@H]2N)OC[C@]1(C)O` (some centres undefined), “inactive”.

As to `C=O`, the Potency entry was “inactive”. Consider `Cc1ccc(S(=O)(=O)O)cc1C`, for which the Potency result was “inactive”.

For the compound `CC/C=C\C/C=C\C/C=C\CCCCCCCC(=O)O`, the Potency result was “inactive”. On to `OC[C@H]1O[C@@](CO)(O[C@H]2O[C@H](CO)[C@@H](O)[C@H](O)[C@H]2O)[C@@H](O)[C@@H]1O`, for which the Potency entry was “inactive”. On to `OC[C@H]1O[C@@H]2O[C@H]3[C@H](O)[C@@H](O)[C@@H](O[C@H]4[C@H](O)[C@@H](O)[C@@H](O[C@H]5[C@H](O)[C@@H](O)[C@@H](O[C@H]6[C@H](O)[C@@H](O)[C@@H](O[C@H]7[C@H](O)[C@@H](O)[C@@H](O[C@H]1[C@H](O)[C@H]2O)O[C@@H]7CO)O[C@@H]6CO)O[C@@H]5CO)O[C@@H]4CO)O[C@@H]3CO`, for which the Potency entry was “inactive”. As for `CC(C)(C)c1ccc2c(S(=O)(=O)O)c(C(C)(C)C)ccc2c1`, the Potency result was “inactive”. With `O=C(CCCCCCCCCCCCC1CCCC1)Nc1ccc(S(=O)(=O)c2ccc(NC(=O)CCCCCCCCCCCCC3CCCC3)cc2)cc1`, the Potency result is “inactive”.

Regarding `NCC[C@H](O)C(=O)N[C@@H]1C[C@H](N)[C@@H](O[C@H]2O[C@H](CN)[C@@H](O)[C@H](O)[C@H]2O)[C@H](O)[C@H]1O[C@H]1O[C@H](CO)[C@@H](O)[C@H](N)[C@H]1O`, the Potency entry was “inactive”. Same read-out and setting: then `CCCCC[C@H](O)/C=C/[C@H]1[C@H](O)CC(=O)[C@@H]1C/C=C\CCCC(=O)O`, with “inactive”. For `CC(C)=CCC/C(C)=C/CC/C(C)=C/CC/C=C(\C)CC/C=C(\C)CCC=C(C)C`, the Potency entry was “inactive”. On to `CN[C@@H]1[C@H](O[C@H]2[C@H](O[C@H]3[C@H](O)[C@@H](O)[C@H](N=C(N)N)[C@@H](O)[C@@H]3N=C(N)N)O[C@@H](C)[C@]2(O)C=O)O[C@@H](CO)[C@H](O)[C@H]1O`, for which the outcome is “inactive [setting not given]”.

With `CC/C(=C(/CC)c1ccc(OP(=O)(O)O)cc1)c1ccc(OP(=O)(O)O)cc1`, the Potency entry is “inactive”. Still for that read-out and setting: under H-RKDVY-OH stands “inactive”; under `C[C@H](N)C(=O)N[C@@H](C)P(=O)(O)O`, “inactive”; under `CCCC(=O)O`, “inactive”.
